Laboratory results: PubChem BioAssay (Tox21)
Records with an inconclusive call do not appear. The source made the active and inactive calls. Unless noted, calls follow the shape of the dose curve; as a rule, active = well fitted curve in the direction sought with a large enough effect in the repeat runs; inconclusive = weak or mixed curves; inactive = no such curve, though single readings can be large; an effect the other way counts as inactive or inconclusive. Where a SMILES comes first, the peptide text is derived from it.

Columns and labels:
[1] = qHTS assay to identify small molecule antagonists of the retinoid acid receptor (RAR) signaling pathway - cell viability counter screen (AID 1159551); also: nearly all actives have a fitted effect of over 35% in size
Procedure, shortened: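 Cytotoxicity counter screen in C3RL4 cells: 6 h compound exposure with 1 uM retinol (final), viability from cellular ATP by luminescence.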

[2] = qHTS assay to identify small molecule antagonists of the retinoic acid receptor (RAR) signaling pathway (AID 1159552; also: nearly all actives have a fitted effect of over 50% in size)
Procedure, shortened: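 RARE-luc C3RL4 cells; cpds + 1 uM (final) retinol, 6 hr, 37 C/5% CO2; luciferase reagent, 30 min RT, luminescence readout. Inhibitors of retinol-driven signal scored.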

[3] = qHTS assay to identify small molecule antagonists of the estrogen related receptor (ERR) signaling pathway from Tox21 library - cell viability counter screen (AID 1224834); also: nearly all actives have a fitted effect of over 30% in size
Procedure, shortened: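 Cytotoxicity of test substances is gauged in the same ERR cells used for the antagonist screen, after 17.5 h of compound treatment at 37 C, by CellTiter-Fluor fluorescence measured after 30 min.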

[4] = qHTS assay to identify small molecule agonists of the constitutive androstane receptor (CAR) signaling pathway - cell viability counter screen (AID 1224836); also: series mostly up to about 92 µM; nearly all actives have a fitted effect of over 45% in size
Procedure, shortened: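 HepG2 cells stably carrying hCAR and a CYP2B6-2.2kb reporter were plated 4 h, then given compounds at 15 concentrations plus PK11195 (final 0.75 uM). After 23 h at 37 C, viability was read by CellTiter-Fluor fluorescence.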

[5] = qHTS assay to identify small molecule antagonists of the constitutive androstane receptor (CAR) signaling pathway - cell viability counter screen (AID 1224837); also: series mostly up to about 92 µM; nearly all actives have a fitted effect of over 45% in size
Procedure, shortened: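 Multiplexed cytotoxicity read-out for the CAR antagonist screen: double-stable HepG2-CYP2B6-hCAR cells co-treated with 50 nM CITCO (final) and compound over 15 concentrations, incubated 23 hr, then assessed by CellTiter-Fluor fluorescence.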

[6] = target: Nuclear receptor subfamily 1 group I member 3 (Homo sapiens) (UniProt Q14994); test: qHTS assay to identify small molecule antagonists of the constitutive androstane receptor (CAR) signaling pathway (AID 1224838); also: nearly all actives have a fitted effect of over 40% in size
Sequence of Nuclear receptor subfamily 1 group I member 3 (Homo sapiens) (Q14994 whole entry, looked up): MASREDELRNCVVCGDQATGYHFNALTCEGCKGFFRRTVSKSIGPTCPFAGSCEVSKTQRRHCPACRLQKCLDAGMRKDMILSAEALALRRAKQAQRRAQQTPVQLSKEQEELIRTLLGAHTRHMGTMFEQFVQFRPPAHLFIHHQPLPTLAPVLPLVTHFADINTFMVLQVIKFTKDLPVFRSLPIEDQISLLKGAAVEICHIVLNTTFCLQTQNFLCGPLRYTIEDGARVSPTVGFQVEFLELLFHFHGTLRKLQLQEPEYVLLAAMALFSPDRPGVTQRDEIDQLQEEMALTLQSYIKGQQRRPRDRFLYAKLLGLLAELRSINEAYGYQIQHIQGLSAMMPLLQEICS
Procedure, shortened: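 Compounds were titrated across 15 concentrations onto HepG2 cells double-stably expressing hCAR and a CYP2B6-2.2kb reporter, together with 50 nM CITCO (final). After 24 h at 37 C, luciferase activity was measured by luminescence.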

[7] = qHTS assay to identify small molecule antagonists of the estrogen related receptor signaling pathway with the pleiotropic PPARgamma coactivator (PGC) from Tox21 10K library - cell viability counter screen (AID 1224840; active = well fitted cell-killing curve with a large enough effect in the repeat runs, not every such curve was filed as active; also: nearly all actives have a fitted effect of over 40% in size)
Procedure, shortened: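 Step one, plate 2,000 PGC/ERR cells per well; step two, incubate 6 h at 37 C/5% CO2; step three, pin-transfer compounds; step four, incubate 17.5 h; step five, add CellTiter-Fluor and read fluorescence after 30 min.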

[8] = target: Thyrotropin receptor (Homo sapiens) (UniProt P16473); test: qHTS assay to identify small molecule agonists of the thyroid stimulating hormone receptor (TSHR) signaling pathway (AID 1224843; calls by dose curve; also: nearly all actives have a fitted effect of over 45% in size)
Sequence of Thyrotropin receptor (Homo sapiens) (P16473 whole entry, looked up): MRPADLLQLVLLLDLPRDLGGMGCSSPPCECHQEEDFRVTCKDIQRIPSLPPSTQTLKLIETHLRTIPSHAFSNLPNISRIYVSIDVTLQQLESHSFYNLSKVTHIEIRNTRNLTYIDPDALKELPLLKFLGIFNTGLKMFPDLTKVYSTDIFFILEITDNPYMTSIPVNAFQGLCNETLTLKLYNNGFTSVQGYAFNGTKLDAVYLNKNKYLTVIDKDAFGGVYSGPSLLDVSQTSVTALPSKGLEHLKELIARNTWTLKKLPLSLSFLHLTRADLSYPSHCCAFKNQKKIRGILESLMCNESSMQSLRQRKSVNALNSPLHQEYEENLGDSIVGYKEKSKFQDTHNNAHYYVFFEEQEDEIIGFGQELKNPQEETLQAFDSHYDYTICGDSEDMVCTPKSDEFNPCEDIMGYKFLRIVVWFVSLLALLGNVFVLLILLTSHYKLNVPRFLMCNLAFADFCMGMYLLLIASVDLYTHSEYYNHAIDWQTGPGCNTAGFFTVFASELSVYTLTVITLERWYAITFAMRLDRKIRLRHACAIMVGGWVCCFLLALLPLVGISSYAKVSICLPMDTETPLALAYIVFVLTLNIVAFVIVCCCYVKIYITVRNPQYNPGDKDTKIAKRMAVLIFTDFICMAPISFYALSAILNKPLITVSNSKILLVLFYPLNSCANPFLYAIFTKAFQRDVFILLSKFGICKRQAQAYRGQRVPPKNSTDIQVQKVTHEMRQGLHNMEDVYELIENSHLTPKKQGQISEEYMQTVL
Procedure, shortened: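 Steps: seed 800 TSHR-HEK293 cells per well; add test compound and hold 30 min at ambient temperature; dispense cAMP-d2 then anti-cAMP cryptate; incubate 1 h at ambient; measure fluorescence intensity.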

[9] = qHTS assay to identify small molecule agonists of the hypoxia (HIF-1) signaling pathway - cell viability counter screen (AID 1224844; calls by dose curve; also: nearly all actives have a fitted effect of over 50% in size)
Procedure, shortened: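 Tox21 10K compounds were added to HRE-bla ME-180 cells (0.5% dialyzed FBS) and incubated 17 hrs at 37C; ATP-based CellTiter-Glo luminescence then reported cell viability in the same wells.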

[10] = qHTS assay to identify small molecule agonists of H2AX (AID 1224845; active = well fitted activation curve with a large enough effect in the signal ratio in the repeat runs, not every such curve was filed as active; the % refers to the signal ratio)
Procedure, shortened: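 Wild-type CHO-K1 cells, plated overnight, exposed 3hr at 37C to 15 concentrations (0.76% DMSO final). Lysed, then HTRF anti-pH2AX (S139) cryptate and anti-H2AX-d2 antibodies, 24 hr room temperature; 665/620 nm emission read.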

[11] = qHTS assay to identify small molecule agonists of the hypoxia (HIF-1) signaling pathway (AID 1224846; active = well fitted activation curve with a large enough effect in the signal ratio in the repeat runs, not every such curve was filed as active; the % refers to the signal ratio)
Procedure, shortened: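 Steps: seed ME-180 HRE-bla cells (2,000/well, 0.5% dialyzed FBS); incubate 5 hrs at 37C; pin-transfer compounds or DMSO; incubate 17 hrs; add LiveBLAzer B/G substrate CCF4-AM; measure reporter activation by FRET.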

[12] = qHTS assay to identify small molecule agonists of the RXR signaling pathway - cell viability counter screen (AID 1159529);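 also: HEK 293T cells carrying an RXR-alpha UAS beta-lactamase reporter; series mostly up to about 77 µM; nearly all actives have a fitted effect of over 50% in size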
Procedure, shortened: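 RXR-alpha-UAS-bla HEK 293T cells in medium with 2% charcoal-stripped FBS were preincubated 5 hr, then exposed to compounds for 16 hr at 37 C. Viability was read as CellTiter-Glo luminescence after 30 min at room temperature.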

[13] = target: Luciferin 4-monooxygenase (Photinus pyralis) (UniProt P08659); test: qHTS assay to identify small molecule inhibitors of firefly luciferase (AID 1224835); also: series mostly up to about 120 µM; nearly all actives have a fitted effect of over 25% in size
Sequence of Luciferin 4-monooxygenase (Photinus pyralis) (P08659 whole entry, looked up): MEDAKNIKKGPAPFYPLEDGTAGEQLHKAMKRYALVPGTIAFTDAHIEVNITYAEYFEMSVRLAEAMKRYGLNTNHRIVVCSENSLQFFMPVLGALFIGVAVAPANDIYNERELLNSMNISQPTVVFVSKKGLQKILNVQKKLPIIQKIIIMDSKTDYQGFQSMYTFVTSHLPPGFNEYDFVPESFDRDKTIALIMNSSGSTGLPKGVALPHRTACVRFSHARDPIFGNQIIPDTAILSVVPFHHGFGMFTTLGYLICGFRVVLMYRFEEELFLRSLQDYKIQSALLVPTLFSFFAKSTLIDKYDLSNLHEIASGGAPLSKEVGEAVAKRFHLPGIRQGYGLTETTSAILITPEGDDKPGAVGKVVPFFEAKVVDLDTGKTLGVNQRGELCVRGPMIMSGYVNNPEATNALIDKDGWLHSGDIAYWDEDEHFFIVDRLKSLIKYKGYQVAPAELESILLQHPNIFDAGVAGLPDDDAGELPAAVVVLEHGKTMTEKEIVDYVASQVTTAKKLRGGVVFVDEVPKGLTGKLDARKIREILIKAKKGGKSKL
Procedure, shortened: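 Biochemical qHTS: compounds run as interplate titrations against purified firefly enzyme, with D-luciferin and ATP each at its KM concentration. Light output recorded by CCD imaging.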

[14] = target: Nuclear receptor subfamily 1 group I member 3 (Homo sapiens) (UniProt Q14994); test: qHTS assay to identify small molecule agonists of the constitutive androstane receptor (CAR) signaling pathway (AID 1224839);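 also: HepG2 cells stably carrying human CAR and a CYP2B6 luciferase reporter; series mostly up to about 92 µM; nearly all actives have a fitted effect of over 15% in size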
Procedure, shortened: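 HepG2 cells stably expressing hCAR and a CYP2B6-2.2kb luciferase reporter were treated with compounds at 15 concentrations plus 0.75 uM PK11195 (final) for 24 h at 37 C; luminescence was read after ONE-Glo addition.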

[15] = qHTS assay to identify small molecule agonists of H2AX - cell viability counter screen (AID 1224847; calls by dose curve; also: top concentration of the series differs between compounds; nearly all actives have a fitted effect of over 30% in size)
Procedure, shortened: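 Wild-type CHO-K1 cells (10% FBS medium) were plated overnight at 37C, exposed to compounds at 15 concentrations for 3 hr at 37C (0.76% DMSO final), and viability was read as CellTiter-Glo luminescence after 30 min at room temperature.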

[16] = qHTS assay to identify small molecule agonists of the retinoic acid receptor (RAR) signaling pathway (AID 1159553)
Procedure, shortened: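 Agonist activity was scored in C3RL4 cells bearing a retinoic acid response element luciferase construct. Cells were treated with compounds for 6 hr at 37 C, and luciferase signal was measured as luminescence.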

[17] = qHTS assay to identify small molecule antagonists of the estrogen related receptor signaling pathway with the pleiotropic PPARgamma coactivator (PGC) from Tox21 10K library (AID 1224841; call rule not given here; also: series mostly up to about 92 µM; actives are mostly falling curves and most rising ones were filed inactive; nearly all actives have a fitted effect of over 50% in size)
Procedure, shortened: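 Antagonism in this quantitative HTS is taken from loss of luciferase signal in PGC/ERR cells. Cells (2,000/well) are treated with compounds in DMSO after a 6 h settling period and read by One-Glo luminescence after 18 h.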

[18] = qHTS assay to identify small molecule agonists of the estrogen related receptor signaling pathway with the pleiotropic PPARgamma coactivator (PGC) from Tox21 10K library (AID 1224842); also: nearly all actives have a fitted effect of over 15% in size
Procedure, shortened: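 PGC/ERR reporter cell line, 2,000 cells per well, incubated 6 h at 37 C before 23 nL compound in DMSO was added. After 18 h at 37 C, One-Glo luminescence read following 30 min at room temperature.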

[19] = qHTS assay to identify small molecule antagonists of the estrogen related receptor (ERR) signaling pathway from Tox21 library (AID 1224848); also: nearly all actives have a fitted effect of over 50% in size
Procedure, shortened: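 Luminescent reporter read-out (ONE-Glo) from NTP's ERR cell line after 18 h treatment at 37 C with DMSO-dissolved Tox21 compounds; cells pre-plated 6 h beforehand at 2,000 per well.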

Measured: Potency

CCC(C)OC(C)CC (stereo not drawn)
inactive: [1] | [2] | [3] | [4] | [5] | [6] | [7] | [8] | [9] | [10] | [11]

CC(=O)N[C@@H](CO)C(=O)N[C@@H](CC(=O)O)C(=O)N[C@@H](CCCCN)C(=O)N1CCC[C@H]1C(=O)O (Ac-SDKP-OH)
inactive: [12] | [1] | [2] | [3] | [13] | [4] | [5] | [6] | [14] | [7] | [9] | [10] | [11] | [15]

Cc1ccc(C(C)NC(=O)[C@@H](NC(=O)OC(C)C)C(C)C)cc1 (stereo partly drawn)
inactive: [12] | [1] | [16] | [3] | [4] | [5] | [7] | [8] | [9] | [10] | [11] | [15]

O=C1CCC(=O)N1Cl
inactive: [12] | [1] | [16] | [13] | [4] | [6] | [7] | [8] | [9] | [10] | [11] | [15]

CC(O)CC(C)O (stereo not drawn)
inactive: [12] | [1] | [2] | [16] | [3] | [13] | [4] | [5] | [6] | [14] | [7] | [8] | [9] | [10] | [11] | [15]

CN(C)CC/C=C1/c2ccccc2COc2ccc(CC(=O)O)cc21
inactive: [12] | [1] | [2] | [16] | [3] | [13] | [4] | [5] | [6] | [14] | [7] | [8] | [9] | [10] | [11] | [15]

CC(C)c1ccc(C=O)cc1
inactive: [12] | [1] | [2] | [16] | [3] | [13] | [4] | [5] | [6] | [14] | [7] | [8] | [9] | [10] | [11] | [15]

CC1=C(C(=O)O)N2C(=O)[C@@H](NC(=O)[C@H](N)c3ccccc3)[C@H]2SC1
inactive: [12] | [1] | [2] | [16] | [3] | [4] | [5] | [14] | [7] | [17] | [18] | [10] | [15] | [19]

CC/C(C)=N\O[Si](C)(O/N=C(\C)CC)O/N=C(\C)CC
inactive: [12] | [1] | [2] | [16] | [3] | [13] | [4] | [5] | [6] | [14] | [7] | [8] | [9] | [10] | [11] | [15]

OCC(O)CN1CCN(c2ccccc2)CC1 (stereo not drawn)
inactive: [12] | [1] | [16] | [3] | [13] | [4] | [5] | [6] | [14] | [7] | [8] | [10] | [15]

CCN(CC)CCN
inactive: [1] | [2] | [16] | [4] | [5] | [6] | [14] | [7] | [8] | [9] | [10] | [11] | [15]

CCCCCCCCCCOC(C)=O
inactive: [12] | [1] | [2] | [16] | [3] | [13] | [4] | [6] | [14] | [7] | [8] | [9] | [10] | [11] | [15]

CC(C)NCC(O)c1ccc2ccccc2c1 (stereo not drawn)
inactive: [1] | [2] | [16] | [3] | [13] | [4] | [5] | [6] | [14] | [7] | [8] | [9] | [10] | [11] | [15]

Cn1c(=O)c2[nH]c(Br)nc2n(C)c1=O
inactive: [12] | [1] | [2] | [16] | [3] | [13] | [4] | [5] | [6] | [14] | [7] | [8] | [9] | [10] | [11] | [15]

C[C@]12CCC(=O)C=C1CC[C@H]1[C@@H]3CC[C@](O)(C(=O)CO)[C@@]3(C)C[C@H](O)[C@@]12F
inactive: [12] | [1] | [2] | [16] | [13] | [4] | [6] | [14] | [7] | [8] | [9] | [10] | [11] | [15]
